# Experimental data: PubChem BioAssay (NCATS)
# Values without a mark were called inactive. Records with an inconclusive call do not appear. Entries that show only a call come without a potency. Calls of active or inactive are those of the source. Calls follow the shape of the dose curve; as a rule, active = well fitted curve in the direction sought with a large enough effect; inconclusive = small, poorly fitted or top-dose-only effect, or another doubt; inactive = no such curve, though single readings can be large; an effect the other way counts as inactive or inconclusive.
# Key:
# [1] = molecular target: Metallo-beta-lactamase type 2 (Klebsiella pneumoniae) (UniProt C7C422); test: qHTS to identify inhibitors of the New Delhi Metallo-beta-lactamase (NDM): assay validation screen against the NCATS LOPAC Collection (AID 1794843);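 also: nitrocefin turnover by NDM-1 measured as 485 nm absorbance at plateau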
# Method in brief: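 Enzyme 2 nM final, 50 mM HEPES pH 7.0, 1 uM ZnSO4, 0.01% Tween20; cpds in DMSO, preincub w/ enzyme; + nitrocefin (50 uM stock); A485 at plateau; no-enzyme column as blank.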
# [2] = molecular target: Glutathione peroxidase 1 (Homo sapiens) (UniProt P07203); test: Primary qHTS Assay for Inhibitors of Recombinant Selenoprotein Glutathione Peroxidase 1 (GPX1) (AID 1845191); also: nearly all actives have a fitted effect of over 65% in size; also: potency is read from the fitted curve at half-maximal effect
# Method in brief: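 GPX1 10 nM, GR 100 nM, GSH 1 mM, NADPH 0.5 mM, CHP 0.5 mM (final). 30-min cpd preincubation, RT. Ex340/Em450 read t=0, t=15 min.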
# [3] = qHTS profiling for inhibitors of Plasmodium falciparum proliferation (AID 504749); also: nearly all actives have a fitted effect of over 60% in size; also: potency is read from the fitted curve at half-maximal effect; settings: P. falciparum in erythrocytes, SYBR Green DNA, 72 h
# Method in brief: (§1)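 Quantitative HTS: compounds pinned into medium, infected erythrocytes added (0.3% parasitemia, 2.5% hematocrit), 72 h culture at 37 C under 5% CO2. Saponin/Triton lysis with SYBR Green I, overnight RT, then fluorescence read.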
# 3D7 = test: as above; settings: P. falciparum in erythrocytes, SYBR Green DNA, 72 h; series mostly up to 28.7 µM
# Method in brief: as §1
# 7G8 = test: as above; settings: P. falciparum in erythrocytes, SYBR Green DNA, 72 h; series mostly up to 28.7 µM
# Method in brief: as §1
# AA1029 = test: as above; settings: P. falciparum in erythrocytes, SYBR Green DNA, 72 h; series mostly up to 28.7 µM
# Method in brief: as §1
# AS120 = test: as above; settings: P. falciparum in erythrocytes, SYBR Green DNA, 72 h; series mostly up to 28.7 µM
# Method in brief: as §1
# ATS189 = test: as above; settings: P. falciparum in erythrocytes, SYBR Green DNA, 72 h; series mostly up to 28.7 µM
# Method in brief: as §1
# ATS95 = test: as above; settings: P. falciparum in erythrocytes, SYBR Green DNA, 72 h; series mostly up to 28.7 µM
# Method in brief: as §1
# C2A = test: as above; settings: P. falciparum in erythrocytes, SYBR Green DNA, 72 h; series mostly up to 28.7 µM
# Method in brief: as §1
# CP185 = test: as above; settings: P. falciparum in erythrocytes, SYBR Green DNA, 72 h; series mostly up to 28.7 µM
# Method in brief: as §1
# CP191 = test: as above; settings: P. falciparum in erythrocytes, SYBR Green DNA, 72 h; series mostly up to 28.7 µM
# Method in brief: as §1
# [4] = molecular target: Phospholipid hydroperoxide glutathione peroxidase GPX4 (Homo sapiens) (UniProt P36969); test: Primary qHTS Assay for Inhibitors of Recombinant Selenoprotein Glutathione Peroxidase 4 (GPX4) (AID 1845192); settings: outcome: dose series up to 50 µM unless noted; also: nearly all actives have a fitted effect of over 65% in size
# Method in brief: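 qHTS, GR-coupled: GPX4 200 nM + cpd 30 min RT → GSH 1 mM, NADPH 0.5 mM, GR 100 nM → CHP 0.5 mM start; fluor 340/450 at t0 and t15 min; no-enzyme wells as control.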
# [5] = molecular target: Luciferin 4-monooxygenase (Photinus pyralis) (UniProt P08659); test: Primary firefly luciferase (FLuc) qHTS assay for identification of artifact compounds. (AID 1845220); also: nearly all actives have a fitted effect of over 60% in size
# Method in brief: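 In this counter-screen for luciferase artifacts, test compounds met substrate (10 uM each luciferin and ATP) before 10 nM enzyme started the reaction. Light output was measured 5 min later.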
# [6] = tested on: Nanoluciferase (engineered Oplophorus gracilirostris luciferase); test: Primary Nanoluciferase (NLuc) qHTS assay for identification of artifact compounds. (AID 1845222);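 also: NLuc secreted into diluted conditioned medium of S16 cells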
# Method in brief: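 Using secreted nanoluciferase in S16 culture medium (0.22 um filtered, 1:55 dilution), compounds were preincubated 15 min at RT. Signal was generated with Nano-Glo reagent (1:100) over 5 min.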
# [7] = at 28.7 µM (top of the series), parasite line A
# [8] = at 28.7 µM (top of the series), parasite line B
# [9] = at 12.8 µM (top of the series), parasite line A
# [10] = at 12.8 µM (top of the series), parasite line B
# Chain of Glutathione peroxidase 1 (Homo sapiens) (P07203 whole entry, looked up): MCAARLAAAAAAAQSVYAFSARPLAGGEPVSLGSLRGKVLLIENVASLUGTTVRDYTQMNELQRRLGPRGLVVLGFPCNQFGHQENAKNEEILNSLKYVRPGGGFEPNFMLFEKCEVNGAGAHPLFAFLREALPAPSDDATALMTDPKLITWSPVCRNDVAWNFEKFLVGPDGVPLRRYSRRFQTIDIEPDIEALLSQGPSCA
# Chain of Phospholipid hydroperoxide glutathione peroxidase GPX4 (Homo sapiens) (P36969 whole entry, looked up): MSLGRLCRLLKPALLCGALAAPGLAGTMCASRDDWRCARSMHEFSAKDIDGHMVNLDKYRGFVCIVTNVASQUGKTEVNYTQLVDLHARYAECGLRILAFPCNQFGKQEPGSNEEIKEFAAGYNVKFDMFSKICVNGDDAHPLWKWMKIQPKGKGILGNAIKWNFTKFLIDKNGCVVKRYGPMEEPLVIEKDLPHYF
# Chain of Metallo-beta-lactamase type 2 (Klebsiella pneumoniae) (C7C422 whole entry, looked up): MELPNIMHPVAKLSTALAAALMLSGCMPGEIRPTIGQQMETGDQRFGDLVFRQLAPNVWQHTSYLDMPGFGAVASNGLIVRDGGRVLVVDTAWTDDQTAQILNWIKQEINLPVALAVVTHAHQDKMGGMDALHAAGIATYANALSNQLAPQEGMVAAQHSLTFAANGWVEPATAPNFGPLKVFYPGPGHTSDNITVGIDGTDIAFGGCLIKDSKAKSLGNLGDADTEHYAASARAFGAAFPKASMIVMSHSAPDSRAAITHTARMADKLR
SMILES,Potency [1],Potency [2],"activity, negative = inhibition [3, 7] [%]","activity, negative = inhibition [3, 8] [%]",Potency (3D7),Potency (7G8),Potency (AA1029),Potency (AS120),Potency (ATS189),Potency (ATS95),Potency (C2A),Potency (CP185),Potency (CP191),outcome [4],"activity, negative = inhibition [3, 9] [%]","activity, negative = inhibition [3, 10] [%]",Potency ([3]; parasite line A),outcome [5],outcome [6],Potency ([3]; parasite line B)
FC(F)(F)c1ccccc1-n1ccnc1,inactive,inactive,11.5,-3.4,inactive,inactive,inactive,inactive,inactive,inactive,inactive,inactive,inactive,,,,,,,
Cc1cc(C)c(/C=C2\C(=O)Nc3ccccc32)[nH]1,inactive,inactive,2.71,10.1,inactive,inactive,inactive,inactive,inactive,inactive,inactive,inactive,inactive,,,,,,,
CN1CCN(C2=Nc3ccccc3Oc3ccc(Cl)cc32)CC1,inactive,inactive,,,inactive,,inactive,inactive,inactive,inactive,inactive,inactive,inactive,inactive,4.87,-8.95,,,,
COc1ccc(CCN(C)CCCC(C#N)(c2cc(OC)c(OC)c(OC)c2)C(C)C)cc1OC (centres undefined),inactive,inactive,,,,10 µM (active),,,,,,,,inactive,,,,,,
COCCCC/C(=N\OCCN)c1ccc(C(F)(F)F)cc1,inactive,inactive,-21.1,,inactive,10 µM (active),,,inactive,,,,,inactive,,,,,,
CC(C(=O)O)c1ccc(CC2CCCC2=O)cc1 (centres undefined),inactive,inactive,0.257,5.29,inactive,inactive,inactive,inactive,inactive,inactive,inactive,inactive,inactive,,,,,,,
CC(C)[N+](C)(CCOC(=O)C1c2ccccc2Oc2ccccc21)C(C)C,inactive,inactive,,,,,,,,,,inactive,,inactive,,,,,,
C[N+](C)(C)CCOC(=O)CCC(=O)OCC[N+](C)(C)C,inactive,inactive,1.72,1.32,inactive,inactive,inactive,inactive,inactive,inactive,inactive,inactive,inactive,,,,,,,
CN(C)CCOC(=O)COc1ccc(Cl)cc1,inactive,inactive,,,,inactive,inactive,inactive,inactive,inactive,inactive,inactive,inactive,inactive,18.7,-4.94,,,,
Cc1scc2c1N(C(=O)CN1CCN(C)CC1)c1ccccc1NC2=O,inactive,inactive,0.0421,4.05,inactive,inactive,inactive,inactive,inactive,inactive,inactive,inactive,,,,,,,,
Brc1c(NC2=NCCN2)ccc2nccnc12,inactive,inactive,0,3.95,,11.2 µM (active),inactive,inactive,,inactive,inactive,inactive,,inactive,,,,,,
Cc1nc2sccn2c(=O)c1CCN1CCC(=C(c2ccc(F)cc2)c2ccc(F)cc2)CC1,inactive,inactive,,,,10 µM (active),,11.2 µM (active),,,,,,inactive,,,,,,
O=c1[nH]c(=O)n([C@H]2C[C@H](O)[C@@H](CO)O2)cc1Br,inactive,inactive,-7.76,-6.27,inactive,inactive,inactive,inactive,inactive,inactive,inactive,inactive,inactive,,,,,,,
CCOC(=O)C1=C(C)NC(C)=C(C(=O)OC)C1c1cccc([N+](=O)[O-])c1 (centres undefined),inactive,inactive,,,,10 µM (active),11.2 µM (active),11.2 µM (active),,,inactive,,,inactive,,,,,,
C#CCN(C)CCCOc1ccc(Cl)cc1Cl,inactive,inactive,6.5,12.2,inactive,,inactive,inactive,inactive,inactive,inactive,inactive,inactive,inactive,,,,,,
CC(C)(Oc1ccc(CCNC(=O)c2ccc(Cl)cc2)cc1)C(=O)O,inactive,,,,inactive,inactive,inactive,inactive,inactive,inactive,inactive,inactive,inactive,inactive,-1.93,-2.04,,,,
NC(Cc1ccc(Cl)cc1)C(=O)O (centres undefined),inactive,inactive,17.3,7.34,inactive,,inactive,inactive,inactive,inactive,inactive,inactive,inactive,,,,,,,
Cc1ccc(S(=O)(=O)NC(=O)NN2CCCCCC2)cc1,inactive,inactive,-5.36,12.1,inactive,inactive,inactive,inactive,inactive,inactive,inactive,inactive,inactive,,,,,,,
COCCOC(=O)C1=C(C)NC(C)=C(C(=O)OC(C)C)C1c1cccc([N+](=O)[O-])c1 (centres undefined),inactive,inactive,,,,11.2 µM (active),,7.94 µM (active),,,inactive,,,,,,,,,
CN(C)CCN(Cc1cccs1)c1ccccn1,inactive,inactive,5.46,6.28,inactive,,10 µM (active),12.6 µM (active),,,,,inactive,inactive,,,,,,

SMILES,Potency [1],Potency [2],"activity, negative = inhibition [3, 7] [%]","activity, negative = inhibition [3, 8] [%]",Potency (3D7),Potency (7G8),Potency (AA1029),Potency (AS120),Potency (ATS189),Potency (ATS95),Potency (C2A),Potency (CP185),Potency (CP191),outcome [4],"activity, negative = inhibition [3, 9] [%]","activity, negative = inhibition [3, 10] [%]",Potency ([3]; parasite line A),outcome [5],outcome [6],Potency ([3]; parasite line B)
CC(C)NNC(=O)c1ccncc1,inactive,inactive,-11.8,,inactive,inactive,7.94 µM (active),inactive,inactive,,inactive,inactive,4.47 µM (active),inactive,,,,,,
CCCCCCCC/C=C\CCCCCCCC(=O)NCc1ccc(O)c(OC)c1,inactive,inactive,,,,,,,8.91 µM (active),,,11.2 µM (active),12.6 µM (active),,,,7.08 µM (active),,,
COC(=O)[C@H]1[C@H]2C[C@@H]3c4[nH]c5cc(OC)ccc5c4CCN3C[C@H]2C[C@@H](OC(=O)c2cc(OC)c(OC)c(OC)c2)[C@@H]1OC,inactive,inactive,,,8.91 µM (active),1.41 µM (active),8.91 µM (active),4.47 µM (active),11.2 µM (active),11.2 µM (active),11.2 µM (active),7.94 µM (active),8.91 µM (active),,,,11.2 µM (active),inactive,inactive,11.2 µM (active)
COCCc1ccc(OCC(O)CNC(C)C)cc1 (centres undefined),inactive,,,,,,,,,,,,,inactive,,,,,,
Cc1nnc(SCC2=C(C(=O)O)N3C(=O)[C@@H](NC(=O)Cn4cnnn4)[C@H]3SC2)s1,inactive,20.2 µM (active),11.1,2.94,inactive,inactive,inactive,inactive,inactive,inactive,inactive,inactive,inactive,,,,,,,
CC(C)COCC(CN(Cc1ccccc1)c1ccccc1)N1CCCC1 (centres undefined),inactive,inactive,,,inactive,,,,inactive,,inactive,,inactive,inactive,,,,,,
CCN(CC)CCNC(=O)c1ccc(NC(C)=O)cc1,inactive,,9.9,23.7,inactive,inactive,inactive,inactive,inactive,inactive,inactive,inactive,inactive,inactive,,,,,,
Fc1ccc(C(c2ccc(F)cc2)N2CCN(C/C=C/c3ccccc3)CC2)cc1,inactive,,,,,4.47 µM (active),,10 µM (active),,,,,,,,,,,,
Cc1nc2ccccn2c(=O)c1CCN1CCC(C(=O)c2ccc(F)cc2)CC1,inactive,,-18.1,11.2,inactive,14.1 µM (active),,inactive,,,,inactive,7.94 µM (active),,,,,,,
COCC(=O)O[C@]1(CCN(C)CCCc2nc3ccccc3[nH]2)CCc2cc(F)ccc2[C@@H]1C(C)C,inactive,,,,7.94 µM (active),1.12 µM (active),0.794 µM (active),1.26 µM (active),3.98 µM (active),1.26 µM (active),0.562 µM (active),4.47 µM (active),4.47 µM (active),,,,3.55 µM (active),,,5.01 µM (active)
CCN(CC)CCNC(=O)c1cc(S(C)(=O)=O)ccc1OC,inactive,,,,inactive,inactive,inactive,inactive,inactive,inactive,inactive,inactive,inactive,,11.8,10.3,,,,
Cc1ccc(/C(=C\CN2CCCC2)c2ccccn2)cc1,,inactive,,,,,,,,,,,,inactive,,,,,,
CCCCOCCOCCOCc1cc2c(cc1CCC)OCO2,,,4.14,5.71,inactive,inactive,inactive,inactive,inactive,inactive,inactive,inactive,inactive,inactive,,,,,,
CN(C)C(=O)Oc1cccc([N+](C)(C)C)c1,inactive,,4.77,-6.35,inactive,inactive,inactive,inactive,inactive,inactive,inactive,inactive,inactive,inactive,,,,,,
CN1CCN(CC(=O)N2c3ccccc3C(=O)Nc3cccnc32)CC1,,inactive,-7.56,-8.28,inactive,inactive,inactive,inactive,inactive,inactive,inactive,inactive,inactive,inactive [at 4.52 µM],,,,,,
CN(C)CCCN1c2ccccc2Sc2ccccc21,inactive,,,,inactive,3.16 µM (active),3.16 µM (active),,,,,,inactive,inactive,8.14,20.7,,,,
O=C(O)CP(=O)(O)O,,inactive,3.45,-17.2,inactive,inactive,inactive,inactive,inactive,inactive,inactive,inactive,inactive,inactive,,,,,,
CCOC(=O)C1=C(C)NC(C)=C(C(=O)OC)C1c1cccc(Cl)c1Cl (centres undefined),inactive,,-7.27,-5.02,inactive,,inactive,inactive,inactive,inactive,inactive,inactive,inactive,inactive,,,,,,
CC(=O)[C@@]1(O)CC[C@H]2[C@@H]3CCC4=CC(=O)CC[C@]4(C)[C@H]3CC[C@@]21C,inactive,,-9.44,1.51,inactive,inactive,inactive,inactive,inactive,inactive,inactive,inactive,inactive,,,,,,,
